From PubChem BioAssay (NCI) come the findings set out here.

The panel holds about 83,000 compounds, 20% with a hit somewhere; the sample as a whole holds those more often.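 Values shown are percent growth following 48 h exposure of cells in 96-well plates to a single concentration of compound; below 10 was considered active.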 A number with no mark means an inactive call. Active and inactive are the calls of the source.

In the assay the test system is HL-60(TB) leukemia. Nature of the assay: NCI-60 one-dose screen, 48 h (100 = growth as untreated, 0 = no growth, -100 = all killed). Conditions: 10 µM unless noted.
Consider `CC(=O)c1ccc(Br)c([N+](=O)[O-])c1`, for which the growth is 122%. Under `COc1cc(/C=C/C(=O)c2ccc(-n3cc(CN4CCN(c5cc6c(cc5F)c(=O)c(C(=O)O)cn6C5CC5)CC4)nn3)cc2)ccc1O` stands 90.3%; under `c1ccc(-c2nnc(Nc3nnc(-c4ccccc4)s3)s2)cc1`, 103%; under `COC1NC(Cl)=C(C#N)C(C#N)(C#N)C1(C)C` (stereo not given), 92.9%. For `Nc1c(Cl)cc(/C=C2\C=Cc3ccccc32)cc1Cl` the value was 104%; for `CCn1c2ccccc2c2ccc(C(C)=O)cc21`, 118%.

For the compound `CNC(=O)c1cc(Oc2ccc3nc(NC(=O)Nc4ccc(CN5CCOCC5)c(C(F)(F)F)c4)sc3c2)ccn1`, the growth was 17.1%. For `Cn1cc(-c2nonc2-c2c[nH]c3ccccc23)c2ccccc21` the value was 1.04% (active). For `O=C1Nc2ccc(Cl)cc2/C1=N/N=C(c1ccccc1)c1ccccc1` the value was 91.4%; for `COc1ccc(CNC(=O)c2c(C)n([O-])c3cc(F)c(F)cc3[n+]2=O)cc1`, 101%.

For the compound `CC(=O)OCCCCCCn1c2ccccc2c2c3c(c4c5ccccc5n(C)c4c21)C(=O)N(O)C3=O`, the growth is 41.2%. Under `COc1ccc2nc3cc(Cl)ccc3c(NCCN)c2c1` stands -51.5% (active); under `CC(C)(C)OC(=O)N1CCN(c2ccc(N)cc2)C(=O)C1`, 102%. For `Cc1cc(C(N)=O)cc(C)c1C(=O)OCCCl` the value was 106%; for `CCOc1ccc(NC(=O)Nc2ccc(OCC)cc2)cc1`, 96.7%. Under `Cc1nc2c3c(-c4ccccc4)c(-c4ccccc4)oc3ncn2n1` stands 91.4%; under `CCCCCCCCCCCC(=O)[O][Sn]([CH2]CCC)([CH2]CCC)[CH2]CCC`, -44.1% (active); under `CCN(CC)CCOc1ccc(/C(=C(\C)c2ccc(F)c(OC)c2)c2ccc(Cl)cc2)cc1`, -27.9% (active).

With `COc1ccc(C(=O)Nc2cccc(-c3cc(=O)c4c(OC)c(OC)c(OC)cc4o3)c2)cc1`, the growth is 44.8%. Turning to `Cc1ccccc1[P+](Cc1ccccc1)(c1ccccc1)c1ccccc1`, the growth was -26.9% (active). For `CC1=NNC(=O)C1C` (stereo not given) the value was 124%; for `N=c1ccn2c(n1)O[C@@H]1[C@@H](O)[C@H](CO)O[C@@H]12`, 84%; for `COc1cc2cc3c(nc2cc1OC)CCN3Cc1ccc(NC(=O)Nc2cc(C(F)(F)F)cc(C(F)(F)F)c2)cc1`, 81.5%. Regarding `O=C(Cc1ccc(/C=C/C(=O)c2ncc[nH]2)cc1)Nc1ccc(Br)cc1`, the growth was 0.0282% (active). For `O=C(Cc1ccccc1)Nc1nnc(NC2CCN(c3nnc(NC(=O)Cc4ccccc4)s3)CC2)s1` the value was 96.7%; for `Cc1cccc[n+]1C1c2ccccc2-c2ccccc21`, 92%.

With `Cc1c(C(N)=O)sc2ncn(CC(=O)Nc3ccc(Cl)cc3)c(=O)c12`, the growth was 110%. In the case of `COc1ccc(-c2cc(-c3ccccc3)nc(SCCCC(=O)NO)n2)cc1OC`, the growth is -12.2% (active).

Turning to `Cc1ccc(C(=O)Nc2cccc(C#Cc3cccc4[nH]nc(N)c34)c2)cc1C(F)(F)F`, the growth was 19.2%. Under `CCCCCCNc1nc(N2CCOCC2)c2[nH]c(NCCCCCC)nc2n1` stands -54.8% (active). Under `CC12CCC3C4(C)COC(c5ccco5)OC4CCC3(C)C1CC(C1=CCOC1=O)O2` (stereo not given) stands 98.3%; under `O=Cc1[nH]c(Sc2ccccc2)c2ccccc12`, 12.1%; under `COc1ccc(-n2nc(C)c3c(Nc4ccc(NC(=O)Nc5cccc(C(F)(F)F)c5)cc4)ncnc32)cc1`, -1.99% (active). Under `CCn1c(-c2cc3c([nH]c4ccccc43)c(-c3cccc(O)c3)n2)n[nH]c1=S` stands 4.16% (active); under `Nc1c(C(=O)O)cc(Cl)cc1[N+](=O)[O-]`, 73.7%. For the compound `CCN1C2=C(SC(=S)C1=C1SC(C(=O)OC)=C(C(=O)OC)S1)SC(=Nc1ccc(OC)cc1)C2=O`, the growth is 26%. Turning to `O=C1N=C(c2c(-c3[nH]c(=O)c4ccc(Br)cc4c3O)c(O)c3ccccc3c2O)C(=O)c2cc(Br)ccc21`, the growth is 45.6%. Under `O=C1c2cccc3cccc(c23)C(=O)N1CC#Cc1ccc2c3c(cccc13)C(=O)N(CCN1CCNCC1)C2=O` stands 93%; under `CCOC(=O)CC/C(C)=N\Nc1ccc([N+](=O)[O-])cc1`, 26.4%; under `O=C(/C=C/c1sc(Cl)nc1Cl)c1ccc(Br)cc1`, 71.4%.
